Assay results reported in the supplement of paper PMC6555819.

Each sequence was assayed on PPARg:RXRa 90nM:30nM, anti-RXR (NR concentration 90 nM, RXRa partner concentration 30 nM) (assay: PBM binding z-score (relative to random genomic background probes); higher = stronger binding; sequences stand for … in GC…GCGATTGACAGCGTAGAATGAAGG).
In short: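 Each nuclear receptor dimer, without ligand, was incubated for 1 h on custom Agilent 4×180K protein-binding microarrays. Binding was detected with antibodies against each partner (one per run), and scanned fluorescence was regression-normalized. The binding z-scores are referenced to random human genomic background probes.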

Sequence	PBM binding z-score
CCGAGTAGGTTACGAGGGGGCATTCAATGCGAAT	2.45
CCGAGTAGGTTACGAGGGGGCATTTAGTGCGAAT	2.89
TCGAGTAGGTTACGGGGGGATTCAGGGATGAAGA	4.14
CTGAGTAGGTTACGAGGGGGCATTCAGTGCGAAT	3.41
CTATGTAGGTTAAGGGGGTCATACAGTTTGAAAG	8.11
CTATGTAGGTTAAGGGGGTCTTTCAGTTTGAAAG	6.8
CCGAGTAGGTTACGAGGGGGCAATCAGTGCGAAT	2.21
CCGAGTAGGTTACCAGGGGGCATTCAGTGCGAAT	2.27
TCGAGTCGGTTACGGGGGCATTCAGGGATGAAGA	2.15
TCGAGTAGGTTACGGGGACATTCAGGGATGAAGA	2.27
CTATGTAGGTTAAGGGGGTCATTCCGTTTGAAAG	7.6
CTATGTAGGTTGAGGGGGTCATTCAGTTTGAAAG	5.21
CCGAGTGGGTTACGAGGGGGCATTCAGTGCGAAT	1.74
CCGAGTAGGTTATGAGGGGGCATTCAGTGCGAAT	2.77
CCGAGTAGGTAACGAGGGGGCATTCAGTGCGAAT	1.9
CCGGGTAGGTTACGAGGGGGCATTCAGTGCGAAT	2.49
CCGAGTAGCTTACGAGGGGGCATTCAGTGCGAAT	-0.359
CTATGAAGGTTAAGGGGGTCATTCAGTTTGAAAG	5.16
CCGAGTAGGTTACGAGGAGGCATTCAGTGCGAAT	0.832
CTCTGTAGGTTAAGGGGGTCATTCAGTTTGAAAG	6.57
CTATGGAGGTTAAGGGGGTCATTCAGTTTGAAAG	5.74
TCGAGTAGGTTACGGGGGCATTCACGGATGAAGA	5.06
